Laboratory results published in PubChem BioAssay AID1159580 (chemical genetic matrix, 2015).
“And” between values parts separate entries of the source, which are not always exact repeats. Equal values may be shown once. The whole screen tested about 5,500 compounds, of which about 2,000 (36%) were called active. Inconclusive results (about 18%) are left out. No stated cut-off is given here; in the data, active means normalized growth mostly below about 0.91 (no sharp cut-off); inconclusive means no clear call, values can overlap the other calls; inactive means mostly above about 0.92. The list shows a part of the results.

Test: chemical genetic growth profiling, strain panel (AID 1159580);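 further: tested at 20 µM; growth read once vehicle control cultures reached saturation at 30 °C; 1 = growth at the plate median or of vehicle wells; lower values mean less growth of the strain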
Details: S. cerevisiae deletion strains, growth OD

Measured: normalized growth

CN1CCN(C2=Nc3cc(Cl)ccc3Nc3ccccc32)CC1
active: locus YDR137W, strain rgp1, active compounds read low 1.15 [resistant] | locus YER155C, strain BEM2 (second series), active compounds read low 0.802
inactive: locus YAL013W, strain DEP1, active compounds read low 1.02 | locus YAL021C, strain ccr4, active compounds read low 0.991 | locus YAL026C, strain drs2, active compounds read low 0.953 | locus YAL030W, strain snc1, active compounds read low 1.01 | locus YAL040C, strain CLN3, active compounds read low 1.01 | locus YBL061C, strain skt5, active compounds read low 0.968 | locus YBR009C, strain hhf1, active compounds read low 1.01 | locus YBR021W, strain FUR4, active compounds read low 0.979 | locus YBR023C, strain chs3, active compounds read low 0.987 | locus YBR171W, strain sec66, active compounds read low 0.975 | locus YBR229C, strain ROT2, active compounds read low 1.01 | locus YBR231C, strain swc5, active compounds read low 0.988 | locus YBR279W, strain paf1, active compounds read low 0.983 | locus YCL011C, strain gbp2, active compounds read low 0.984 | locus YCL016C, strain dcc1, active compounds read low 0.954 | locus YCL029C, strain bik1, active compounds read low 1.01 | locus YCL061C, strain MRC1 (second series), active compounds read low 1 | locus YCL061C, strain MRC1, active compounds read low 0.984 | locus YCL069W, strain vba3, active compounds read low 0.981 | locus YCR088W, strain abp1, active compounds read low 0.985 | locus YDL005C, strain med2, active compounds read low 0.984 | locus YDL035C, strain GPR1, active compounds read low 1 | locus YDL040C, strain nat1, active compounds read low 1 | locus YDL074C, strain BRE1, active compounds read low 0.935 | locus YDL101C, strain DUN1, active compounds read low 0.996 | locus YDL134C, strain PPH21, active compounds read low 0.991 | locus YDL185W, strain tfp1, active compounds read low 1.01 | locus YDL192W, strain arf1, active compounds read low 1.02 | locus YDR001C, strain nth1, active compounds read low 0.989 | locus YDR069C, strain doa4, active compounds read low 0.968 | locus YDR101C, strain arx1, active compounds read low 1 | locus YDR150W, strain NUM1, active compounds read low 1.01 and 0.991 | locus YDR159W, strain sac3, active compounds read low 0.948 | locus YDR162C, strain NBP2, active compounds read low 0.97 | locus YDR195W, strain ref2 1.04 | locus YDR297W, strain sur2, active compounds read low 0.976 | locus YDR318W, strain mcm21, active compounds read low 1.02 | locus YDR334W, strain swr1, active compounds read low 0.98 | locus YDR335W, strain msn5, active compounds read low 0.977 | locus YDR363W, strain ESC2, active compounds read low 0.884 | locus YDR388W, active compounds read low 1.02 | locus YDR392W, strain spt3, active compounds read low 0.801 | locus YDR502C, strain sam2, active compounds read low 0.994 | locus YEL003W, strain gim4, active compounds read low 0.987 | locus YEL037C, strain rad23, active compounds read low 0.979 | locus YEL061C, strain CIN8 (second series), active compounds read low 0.977 | locus YEL061C, strain CIN8, active compounds read low 1.05 | locus YER002W, strain NOP16, active compounds read low 0.997 | locus YER015W, strain faa2, active compounds read low 0.991 | locus YER016W, strain bim1, active compounds read low 0.966 | locus YER110C, active compounds read low 1.03 | locus YER111C, strain swi4, active compounds read low 0.975 | locus YER155C, strain BEM2, active compounds read low 1.01 | locus YER167W, strain BCK2, active compounds read low 1 | locus YFR010W, strain ubp6, active compounds read low 1.02 | locus YGL078C, strain dbp3, active compounds read low 1.01 | locus YGL086W, strain mad1, active compounds read low 1.02 | locus YGL167C, strain pmr1, active compounds read low 0.989 | locus YGL173C, strain kem1, active compounds read low 0.98 | locus YGL227W, strain vid30, active compounds read low 0.969 | locus YGL240W, strain doc1, active compounds read low 1.03 | locus YGL248W, strain PDE1, active compounds read low 0.99 | locus YGL253W, strain hxk2, active compounds read low 0.982 | locus YGR078C, strain PAC10, active compounds read low 0.975 and 1.01 | locus YGR135W, strain pre9, active compounds read low 0.987 | locus YGR229C, strain SMI1, active compounds read low 0.948 | locus YGR252W, strain gcn5, active compounds read low 0.994 | locus YHR013C, strain ard1, active compounds read low 0.917 | locus YHR027C, strain rpn1, active compounds read low 0.985 | locus YHR030C, strain SLT2, active compounds read low 1.02 and 1.07 | locus YHR079C, strain IRE1 (second series), active compounds read low 1.03 | locus YHR079C, strain IRE1, active compounds read low 1.03 | locus YHR094C, strain hxt1, active compounds read low 1.02 | locus YHR129C, strain ARP1, active compounds read low 1.01 | locus YHR142W, strain chs7, active compounds read low 0.949 | locus YHR200W, strain rpn10, active compounds read low 1.01 | locus YIL066C, strain RNR3, active compounds read low 1.01 | locus YIL073C, strain SPO22, active compounds read low 1.1 | locus YIL125W, strain kgd1, active compounds read low 1.02 | locus YIR030C, strain dcg1, active compounds read low 1.02 | locus YJL092W, strain hpr5, active compounds read low 0.985 | locus YJL095W, strain BCK1 (second series), active compounds read low 0.991 | locus YJL095W, strain BCK1, active compounds read low 0.945 and 1.05 | locus YJL115W, strain asf1, active compounds read low 0.969 | locus YJL129C, strain trk1, active compounds read low 0.969 | locus YJL134W, strain LCB3, active compounds read low 1.01 | locus YJL154C, strain vps35, active compounds read low 0.981 | locus YJL164C, strain tpk1, active compounds read low 0.999 | locus YJL166W, strain qcr8, active compounds read low 1 | locus YJL168C, strain set2, active compounds read low 1.03 | locus YJL187C, strain SWE1 (second series), active compounds read low 1 | locus YJR043C, strain POL32, active compounds read low 1.02
